Assay results from PubChem BioAssay AID743279 (National Center for Advancing Translational Sciences (NCATS), 2014).
Out of some 360,000 compounds screened, about 17,000 (4.7%) were called active. Inconclusive results (about 5%) are left out. The full list was thinned out, with actives kept by preference. Values without a mark were called inactive. Cut-off read from the data, not from the text of the source: active = activity change below about -50%; inconclusive = mostly about -30% to -49%; inactive = weaker than that.

assay: qHTS for Inhibitors of Inflammasome Signaling: IL-1-beta AlphaLISA Primary Screen; details: THP-1 LPS/ATP IL-1B secretion, 16 h; at 57.5 µM, stronger effect = lower value
Description: Inflammasomes are a set of intracellular multi-protein complexes that enable autocatalytic activation of inflammatory caspases and drive the innate immune response to counter harmful agents. […] A qHTS assay, based on AlphaLISA technology, was developed to screen the Molecular Libraries Small Molecule Repository (MLSMR) to look for novel inflammasome inhibitors. The assay detects IL-1B using AlphaLISA anti-IL-1B acceptor and donor beads. A decreased emission signal, indicating reduced IL-1B secretion, is the desired outcome for this assay. NIH Chemical Genomics Center [NCGC] NIH Molecular Libraries Probe Centers Network [MLPCN] MLPCN Grant: MH095513 Assay Provider: Shyam Biswal Ph.D., Johns Hopkins University Immunity. 2012 Jul 27;37(1):85-95. PMID: 22819042 [2] Curr Pharm Des. 2012;18(16):2320-8. PMID: 22390695
Three microliters containing 3000 THP-1 cells were dispensed into the wells of solid, white, tissue culture treated Greiner 1,536-well plates. Library compounds and positive control, Glyburide, were pin-transferred (23 nL) by a Kalypsys pin-tool equipped with a 1,536-pin array, resulting in final compound concentration ranges of 2.5 nM to 57.5 uM. After 1 hr of cell culture incubation (37 °C, 5% CO2), 1 microL of 1 microg/mL lipopolysaccharide (250 ng/mL, final) and 5 mM ATP (1.25 mM, final) were added to stimulate the cells. After 16 hr of cell culture incubation with the compounds, 1.5 uL of anti-IL-1B acceptor beads (6 ug/mL, final) and biotinylated antibody (0.6 nM, final) were added to the plate, followed by a 1 hr incubation at ambient temperature. To detect the secreted IL-1B, 1.5 uL of AlphaLISA SA-Donor beads (24 ug/mL, final) were added, followed by 30 min of incubation in the dark at ambient temperature. The AlphaLISA signal was read by a PerkinElmer EnVision plate reader with an ultrasensitive luminescence detector and 1536 Plate HTS AlphaScreen aperture (excitation of 680nm and emission of 615nm).
% is set by controls: 0 for no effect and ±100 for the full control effect.

In the case of `COc1ccc(-n2ncc3c2CC(C)(C)CC3NC(=O)CCc2c(C)noc2C)cc1` (stereo unspecified), the activity change is reported as “inactive”.
For `CCc1nc2ccc(C(=O)NCc3ccc(OC)cc3)cn2c1N(CC)Cc1cccc(Br)c1`, the activity change was -70.8% (active).
In the case of `CC(C)CC[n+]1ccn(C2=C([O-])c3ccccc3C(=O)/C2=N\S(=O)(=O)c2ccccc2)c1`, the activity change is reported as -50.7% (active).
In the case of `C/C(CC1CC(C)(C)OC1=O)=N/Nc1nc(-c2ccccc2)cs1` (stereo unspecified), the activity change is reported as -54.9% (active).
For `COc1ccc(CNC(=O)C2(CC3CC(c4ccccc4)=NO3)CCN(C(=O)c3cccc(O)c3)CC2)cc1` (stereo unspecified), the activity change was -61.2% (active).
For `O=C(c1ccccc1)N1CCC(CC2CC(c3ccc(Cl)cc3)=NO2)(C(=O)NCC2CCCCC2)CC1` (stereo unspecified), the activity change was -55.1% (active).
For `CC(=O)Nc1cc(-c2ccc(N3CCN(C)CC3)cc2)cn2c(-c3ccc(F)cc3)cnc12`, the activity change was -91.8% (active).
In the case of `CSCCC(NC(=O)c1ccccc1)C(=O)N1CCN(Cc2ccc(Cl)cc2)CC1` (stereo unspecified), the activity change is reported as -78.1% (active).
For `COc1ccc(C2Nc3ccccc3C(=O)N2Cc2ccccc2)cc1Cn1nnc2ccccc21` (stereo unspecified), the activity change was -62.4% (active).
With `COc1cc(SC#N)ccc1N=Cc1c(C)[nH]n(-c2ccc(C)cc2)c1=O` the activity change was -83.8% (active).

First: O=C(N=C1SC2CS(=O)(=O)CC2N1Cc1ccccc1)c1ccccc1 (stereo unspecified)
Second: COc1ccc(CNC(=O)C2CCN(C(=O)c3ccccc3)CC2)cc1
The activity change of the first is lower: -24.4% for the first, 0% for the second.

Compared with `CCc1nc2ccc(C(=O)Nc3cccc(OC)c3)cn2c1N(CCC(C)C)CCN(C)C`, `CCc1nc2ccc(C(=O)NCCNC(C)=O)cn2c1N(CC)Cc1cccc(Br)c1` is lower in activity change: 30.7% for the first, 27.3% for the second.

Going from `CN(C(=O)CN1CCN(c2cc(-c3ccc(OCc4ccccc4)cc3)ncn2)CC1)c1ccccc1` to `CCc1nc2c(OCc3ccccc3)cccn2c1N(C)C(=O)c1ccco1`, the activity change falls from 8.46% to -17.3%.

First: Cc1ccc(S(=O)(=O)/N=C2\C=C(NS(=O)(=O)c3ccc(C)cc3)C(=O)c3ccccc32)cc1
Second: COc1ccc(S(=O)(=O)/N=C2\C=C(NS(=O)(=O)c3ccccc3)C(=O)c3ccccc32)cc1
The activity change of the first is higher: 57.7% for the first, 36% for the second.

Going from `CC(=O)c1ccc(NC(=O)C(C)NCc2ccc(Cl)cc2)cc1` (stereo unspecified) to `CC(=O)N1c2ccc(S(=O)(=O)N3CCCC(C(=O)NCc4ccc(Cl)cc4)C3)cc2CC1C` (stereo unspecified), the activity change falls from -14.8% to -22.7%.

First: C[C@H]1CN([C@@H](C)CO)C(=O)c2cc(-c3cccc(F)c3)cnc2O[C@@H]1CN(C)S(C)(=O)=O
Second: COc1ccccc1-c1cc(NC(C)=O)c2ncc(-c3ccc(F)cc3)n2c1
The activity change of the first is higher: 7.01% for the first, -21.1% for the second.

Going from `CCC(=O)N1CCc2cc(Br)c(S(=O)(=O)NCCN3CCCCC3CC)cc21` (stereo unspecified) to `Cc1[nH]c(C)c(S(=O)(=O)N2CCC(C)CC2)c1C(=O)N1CCCC1`, the activity change falls from -5.22% to -16.2%.

Compared with `CCc1noc(C)c1C(=O)Nc1nc(-c2ccccc2)cs1`, `Cc1ccccc1-c1cc(C(=O)NCC2CC2)n(CC2CC(c3cccnc3)=NO2)n1` (stereo unspecified) is lower in activity change: 61.4% for the first, -18.9% for the second.

Compared with `CC1(C)CC(CC(=O)O)C(=O)O1` (stereo unspecified), `CCNC(=O)C1(C)CCN(C(=O)c2ccccc2)C1` (stereo unspecified) is higher in activity change: -17% for the first, 26.9% for the second.

Compared with `COC(=O)[C@@]1(Cc2ccc(F)cc2)[C@H]2c3cc(C(=O)N4CCCC4)n(C[C@H](O)CO)c3C[C@H]2CN1C(=O)c1ccccc1`, `CSCCC(NC(=O)c1ccccc1)C(=O)N1CCCCCCC1` (stereo unspecified) is lower in activity change: -0.432% for the first, -20.8% for the second.

Going from `CN1OC[C@@H]2CN(S(=O)(=O)c3cccc4ccccc34)[C@H](c3ccc(N4CCCCC4)cc3)C[C@@H]21` to `O=C(C[C@H]1CC[C@H]2[C@@H](COC[C@H](O)CN2C(=O)c2ccccn2)O1)N1CCN(c2ccccc2)CC1`, the activity change rises from -6.93% to 18.8%.

Going from `CCCCCCCNC(=O)C1(CC2CC(c3cccc(Br)c3)=NO2)CCN(C(=O)c2cc(OCC)c(OCC)c(OCC)c2)CC1` (stereo unspecified) to `CC(=O)Nc1cc(-c2ccc(N3CCN(C)CC3)cc2)cn2c(-c3cccc(C(=O)N(C)C)c3)cnc12`, the activity change rises from -24.2% to -6.52%.

Compared with `CC(=O)N=c1ncn(CC(COC(C)=O)OC(C)=O)c2nc[nH]c12` (stereo unspecified), `COc1ccccc1C(=O)NC(CCSC)C(=O)N1CCN(C(C)=O)CC1` (stereo unspecified) is higher in activity change: -17.6% for the first, -2.96% for the second.

First: O=c1[nH][nH]c2c1[C@H](c1ccc(Cl)cc1)O[C@H](CCc1ccccc1)C2
Second: CCN(CCN(C)C)C(=O)c1ccc2nc(C)c(N(C)C(=O)CCc3ccccc3)n2c1
The activity change of the first is lower: -5.73% for the first, 10.6% for the second.

Going from `Cc1cccc(CC2(O)C(=O)Nc3ccccc32)n1` (stereo unspecified) to `COc1ccc(N2C(=O)c3ccccc3NC2c2ccc(OC)c(CN3CCOCC3)c2)cc1` (stereo unspecified), the activity change falls from 12.5% to -2.56%.

Compared with `Cc1cc(C(C)(C)C)cc(S(=O)(=O)Nc2ccc(C(=O)O)cc2)c1C`, `CC(=O)Nc1cccc(NC(=O)c2ccc3c(c2)CCN3S(C)(=O)=O)c1` is lower in activity change: 0% for the first, -15.8% for the second.

First: COc1ccc(NC(=O)C(=O)NCC(c2ccco2)N2CCc3ccccc3C2)cc1 (stereo unspecified)
Second: Cc1cc(C)cc(NC(=O)C(c2ccccc2)N2CCN(CC(=O)N3CCCC3)CC2)c1 (stereo unspecified)
The activity change of the first is lower: 5.37% for the first, 15.8% for the second.

Going from `O=C1NC[C@@H](CCCCN2CCN(CCc3ccc(O)cc3)C(=O)C2=O)N(CC2CCCCC2)C1=O` to `FC(F)(F)Oc1ccccc1C(c1nnnn1C1CCCCC1)N1CCN(C/C=C/c2ccccc2)CC1` (stereo unspecified), the activity change falls from 24.5% to -26.5%.

Compared with `COc1ccc(C2Nc3ccccc3C(=O)N2c2ccc(F)cc2)cc1Cn1nnc2ccccc21` (stereo unspecified), `CC(=O)Nc1cccc(-c2cc(NC=O)c3ncc(-c4ccc(F)c(Cl)c4)n3c2)c1` is higher in activity change: -12.7% for the first, 18.8% for the second.

Compared with `Nc1ncnc2c1ncn2[C@@H]1O[C@H](C(=O)NS(=O)(=O)c2c(Cl)nc3sccn23)[C@@H](O)[C@H]1O`, `O=C(CSc1ccc(Cl)cc1)NC1CC1` is higher in activity change: -13.5% for the first, 3.85% for the second.

Compound `Cc1cccc(C)c1NC(=O)C(c1cccc(F)c1)N1CCN(C)CC1` (stereo unspecified) has an activity change of -18.5%.
